Results taken from PubChem BioAssay (Tox21).
Records with an inconclusive call do not appear. Entries that show only a call come without a potency. The source made the active and inactive calls. Unless noted, calls follow the shape of the dose curve; as a rule, active = well fitted curve in the direction sought with a large enough effect in the repeat runs; inconclusive = weak or mixed curves; inactive = no such curve, though single readings can be large; an effect the other way counts as inactive or inconclusive.

Legend:
[1] = qHTS assay to identify small molecule agonists of the peroxisome proliferator-activated receptor delta (PPARd) signaling pathway - cell viability counter screen (AID 743211); conditions: PPARd-bla HEK293H viability, CellTiter-Glo luminescence, 17 h; series mostly up to 62.6 µM; also: nearly all actives have a fitted effect of over 55% in size; also: potency is read from the fitted curve at half-maximal effect
Outline: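 qHTS cell viability: PPARd-bla HEK293H; 17 h cpd, 37C; CellTiter-Glo, luminescence at 30 min RT.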

[2] = target: Peroxisome proliferator-activated receptor delta (Homo sapiens) (UniProt Q03181); assay: qHTS assay to identify small molecule agonists of the peroxisome proliferator-activated receptor delta (PPARd) signaling pathway (AID 743212; calls by dose curve; also: potency is read from the fitted curve at half-maximal effect); conditions: HEK293H PPARd-UAS-bla, beta-lactamase FRET ratio, 17 h; series mostly up to 62.6 µM
Peroxisome proliferator-activated receptor delta (Homo sapiens), sequence (Q03181 whole entry, looked up): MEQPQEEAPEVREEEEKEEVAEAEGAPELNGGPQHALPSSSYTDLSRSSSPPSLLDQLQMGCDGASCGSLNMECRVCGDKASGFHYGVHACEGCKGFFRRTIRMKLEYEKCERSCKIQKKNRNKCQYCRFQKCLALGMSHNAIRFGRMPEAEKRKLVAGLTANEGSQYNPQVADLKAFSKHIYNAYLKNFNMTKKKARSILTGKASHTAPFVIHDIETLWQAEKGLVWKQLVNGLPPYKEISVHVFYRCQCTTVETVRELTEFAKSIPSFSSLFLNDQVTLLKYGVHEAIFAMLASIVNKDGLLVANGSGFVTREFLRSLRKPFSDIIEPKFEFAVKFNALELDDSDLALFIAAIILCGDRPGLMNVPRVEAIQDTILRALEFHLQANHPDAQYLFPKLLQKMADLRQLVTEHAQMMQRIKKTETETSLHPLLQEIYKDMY
Outline: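 GeneBLAzer PPARd UAS-bla HEK293H cells (beta-lactamase reporter under UAS control), plated and rested 5 h at 37 C, then exposed to compounds in DMSO at 37 C; LiveBLAzer B/G FRET substrate added, 2 h room temperature, fluorescence read.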

[3] = qHTS assay to identify small molecule antagonists of the peroxisome proliferator-activated receptor delta (PPARd) signaling pathway - cell viability counter screen (AID 743213); conditions: PPARd-bla HEK293H viability, CellTiter-Glo luminescence, 17 h; series mostly up to 62 µM; also: nearly all actives have a fitted effect of over 50% in size; also: potency is read from the fitted curve at half-maximal effect
Outline: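 Luminescence from CellTiter-Glo, added after the bla read and incubated 30 min at room temperature, gives viability of HEK293H PPARd-bla cells exposed to compounds for 17 h at 37 C with 300 nM L165041.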

[4] = target: Peroxisome proliferator-activated receptor delta (Homo sapiens) (UniProt Q03181); assay: qHTS assay to identify small molecule antagonists of the peroxisome proliferator-activated receptor delta (PPARd) signaling pathway (AID 743215; active = well fitted inhibition curve with a large enough effect in the signal ratio in the repeat runs, not every such curve was filed as active; the % refers to the signal ratio;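 also: cells stimulated with agonist L165041 at 300 nM final during compound exposure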); conditions: HEK293H PPARd-UAS-bla, beta-lactamase FRET ratio, antagonist, 17 h; series mostly up to 62 µM
Outline: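 HEK293H UAS-bla, PPARd; agonist L165041 300 nM final with cpd in DMSO; 37 C 17 h; FRET substrate, RT 2 h; fluorescence intensity.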

[5] = qHTS assay to identify small molecule agonists of the farnesoid-X-receptor (FXR) signaling pathway - cell viability counter screen (AID 743218); conditions: FXR-bla HEK293T viability, CellTiter-Glo luminescence, 16 h; series mostly up to 62.6 µM; also: nearly all actives have a fitted effect of over 45% in size; also: potency is read from the fitted curve at half-maximal effect
Outline: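 Parallel cytotoxicity test: compound-treated (16 h, 37 C) HEK 293T FXR-bla reporter cells were lysed with CellTiter-Glo and luminescence recorded.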

[6] = qHTS assay to identify small molecule antagonists of the farnesoid-X-receptor (FXR) signaling pathway - cell viability counter screen (AID 743221; active = well fitted cell-killing curve with a large enough effect in the repeat runs, not every such curve was filed as active; also: nearly all actives have a fitted effect of over 50% in size; also: potency is read from the fitted curve at half-maximal effect); conditions: FXR-bla HEK293T viability, CellTiter-Glo luminescence, 16 h; series mostly up to 62.6 µM
Outline: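 After a 5 h settling period, FXR-bla HEK 293T cells receive compound and chenodeoxycholic acid (50 uM final) and incubate 16 h at 37 C; CellTiter-Glo luminescence, read after 30 min at room temperature, reports cell viability.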

[7] = target: Vitamin D3 receptor (Homo sapiens) (UniProt P11473); assay: qHTS assay to identify small molecule agonists of the vitamin D receptor (VDR) signaling pathway (AID 743222; calls by dose curve); conditions: HEK293T VDR-UAS-bla, beta-lactamase FRET ratio, 16 h; series mostly up to 63.5 µM
Vitamin D3 receptor (Homo sapiens), sequence (P11473 whole entry, looked up): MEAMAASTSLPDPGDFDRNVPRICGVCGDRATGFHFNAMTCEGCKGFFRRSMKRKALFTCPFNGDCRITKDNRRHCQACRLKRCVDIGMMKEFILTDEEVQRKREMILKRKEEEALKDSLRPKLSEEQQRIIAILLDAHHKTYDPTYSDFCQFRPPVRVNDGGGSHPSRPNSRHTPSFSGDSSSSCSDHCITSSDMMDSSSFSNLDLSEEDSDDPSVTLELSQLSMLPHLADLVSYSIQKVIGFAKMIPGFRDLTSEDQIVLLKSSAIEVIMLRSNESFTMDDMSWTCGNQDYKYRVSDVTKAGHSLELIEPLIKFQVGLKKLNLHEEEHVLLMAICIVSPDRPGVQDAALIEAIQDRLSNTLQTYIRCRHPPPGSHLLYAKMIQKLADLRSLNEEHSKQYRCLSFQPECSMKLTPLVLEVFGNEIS
Outline: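 In VDR-bla cells, compound-induced beta-lactamase expression is quantified by FRET substrate fluorescence. Treatment lasts 16 h at 37C; substrate develops 2 h at room temperature.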

[8] = target: Bile acid receptor (Homo sapiens) (UniProt Q96RI1); assay: qHTS assay to identify small molecule agonists of the farnesoid-X-receptor (FXR) signaling pathway (AID 743220; active = well fitted activation curve with a large enough effect in the signal ratio in the repeat runs, not every such curve was filed as active; the % refers to the signal ratio); conditions: HEK293T FXR-UAS-bla, beta-lactamase FRET ratio, 16 h; series mostly up to 62.6 µM
Bile acid receptor (Homo sapiens), sequence (Q96RI1 whole entry, looked up): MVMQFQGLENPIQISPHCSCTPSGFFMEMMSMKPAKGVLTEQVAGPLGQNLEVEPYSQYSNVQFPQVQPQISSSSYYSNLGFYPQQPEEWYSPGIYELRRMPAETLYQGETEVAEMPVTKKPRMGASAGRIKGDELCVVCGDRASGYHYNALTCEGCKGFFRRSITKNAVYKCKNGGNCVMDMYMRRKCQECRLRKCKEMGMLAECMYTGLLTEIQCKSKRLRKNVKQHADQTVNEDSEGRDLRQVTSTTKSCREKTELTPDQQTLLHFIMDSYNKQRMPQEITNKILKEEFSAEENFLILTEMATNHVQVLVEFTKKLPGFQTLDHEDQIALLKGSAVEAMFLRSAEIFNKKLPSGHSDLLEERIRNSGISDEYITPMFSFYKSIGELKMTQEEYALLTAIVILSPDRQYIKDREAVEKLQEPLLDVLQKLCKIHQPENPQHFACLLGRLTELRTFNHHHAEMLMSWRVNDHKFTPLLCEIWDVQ
Outline: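 Beta-lactamase reporter under UAS control in GeneBLAzer FXR HEK 293T cells (5000/well) measured with LiveBLAzer FRET substrate after 2 h at room temperature. Compound exposure lasted 16 h at 37C.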

[9] = target: Bile acid receptor (Homo sapiens) (UniProt Q96RI1); assay: qHTS assay to identify small molecule antagonists of the farnesoid-X-receptor (FXR) signaling pathway (AID 743217; active = well fitted inhibition curve with a large enough effect in the signal ratio in the repeat runs, not every such curve was filed as active; the % refers to the signal ratio); conditions: HEK293T FXR-UAS-bla, beta-lactamase ratio, CDCA-stimulated, 16 h; series mostly up to 62.6 µM
Outline: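 GeneBLAzer FXR-UAS-bla HEK 293T, CDCA-stimulated (50 uM final). Compound treatment 16 h, 37 °C. Detection: beta-lactamase cleavage of B/G FRET substrate, fluorescence.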

[10] = target: Vitamin D3 receptor (Homo sapiens) (UniProt P11473); assay: qHTS assay to identify small molecule antagonists of the vitamin D receptor (VDR) signaling pathway (AID 743223; active = well fitted inhibition curve with a large enough effect in the signal ratio in the repeat runs, not every such curve was filed as active; the % refers to the signal ratio); conditions: VDR-UAS-bla HEK293T, beta-lactamase FRET ratio, 16 h; series mostly up to 61 µM
Outline: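 Reporter line VDR-bla; stimulus 1alpha,25-(OH)2 vitamin D3, 3 nM final; compound co-addition, 16 h 37C/5% CO2; LiveBLAzer B/G substrate 2 h RT; fluorescence intensity.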

O=[N+]([O-])C(Br)Br
Potency [1]: inactive
Potency [2]: inactive
Potency [3]: inactive
Potency [4]: inactive
Potency [5]: inactive
Potency [6]: inactive
Potency [7]: inactive

CCC(C)c1cccc(C(C)CC)c1O (stereo not given)
Potency [1]: inactive
Potency [2]: inactive
Potency [3]: inactive
Potency [4]: inactive
Potency [5]: inactive
Potency [8]: inactive
Potency [6]: inactive
Potency [7]: inactive

Cc1ccc([N+](=O)[O-])[c]2c1[O][Hg]2
Potency [1]: 1880 nM (active)
Potency [2]: 29800 nM (active)
Potency [3]: 5960 nM (active)
Potency [5]: 2370 nM (active)
Potency [6]: 1190 nM (active)

NC(=O)C(Cl)Cl
Potency [1]: inactive
Potency [2]: inactive
Potency [3]: inactive
Potency [5]: inactive
Potency [6]: inactive

C[N+]1(C)[C@@H]2CC[C@H]1CC(OC(=O)C(CO)c1ccccc1)C2 (stereo not given in full)
Potency [1]: inactive
Potency [2]: inactive
Potency [3]: inactive
Potency [4]: inactive
Potency [5]: inactive
Potency [6]: inactive

CCCCC(CC)COC(=O)OOC(C)(C)C (stereo not given)
Potency [1]: inactive
Potency [2]: inactive
Potency [3]: inactive
Potency [4]: inactive
Potency [6]: inactive
Potency [7]: inactive

COc1ccc2c3c1O[C@H]1[C@H](O)CC[C@H]4[C@@H](C2)N(C)CC[C@@]341
Potency [1]: inactive
Potency [2]: inactive
Potency [3]: inactive
Potency [4]: inactive
Potency [5]: inactive
Potency [6]: inactive

NC1CCC(CC2CCC(N)CC2)CC1 (stereo not given)
Potency [1]: inactive
Potency [2]: inactive
Potency [3]: inactive
Potency [4]: inactive
Potency [9]: inactive
Potency [8]: inactive
Potency [6]: inactive

CCOP(=O)(OCC)Oc1cc(C)nc(C(C)C)n1
Potency [1]: inactive
Potency [2]: inactive
Potency [3]: inactive
Potency [4]: inactive
Potency [9]: inactive
Potency [5]: inactive
Potency [8]: inactive
Potency [6]: inactive

C#CCO
Potency [1]: inactive
Potency [2]: inactive
Potency [3]: inactive
Potency [4]: inactive
Potency [5]: inactive
Potency [6]: inactive
Potency [7]: inactive
Potency [10]: inactive

COC(=O)C(C)N(C(=O)c1ccco1)c1c(C)cccc1C (stereo not given)
Potency [1]: inactive
Potency [2]: inactive
Potency [3]: inactive
Potency [4]: inactive
Potency [5]: inactive
Potency [6]: inactive
Potency [7]: inactive
Potency [10]: inactive

COc1c2c(cc3c1OCO3)CCN(C)C2
Potency [1]: inactive
Potency [2]: inactive
Potency [3]: inactive
Potency [4]: inactive
Potency [5]: inactive
Potency [6]: inactive
Potency [10]: inactive

Cc1ccc(C)c2ccccc12
Potency [1]: inactive
Potency [2]: inactive
Potency [3]: inactive
Potency [4]: inactive
Potency [9]: inactive
Potency [5]: inactive
Potency [8]: inactive
Potency [6]: inactive
Potency [7]: inactive
Potency [10]: inactive

Cc1c([N+](=O)[O-])c(C)c([N+](=O)[O-])c(C(C)(C)C)c1[N+](=O)[O-]
Potency [1]: inactive
Potency [2]: inactive
Potency [3]: inactive
Potency [4]: inactive
Potency [7]: inactive
Potency [10]: inactive

CSSC
Potency [1]: inactive
Potency [2]: inactive
Potency [3]: inactive
Potency [4]: inactive
Potency [5]: inactive
Potency [6]: inactive
Potency [10]: inactive

CSC(C)(C)/C=N/O
Potency [1]: inactive
Potency [2]: inactive
Potency [3]: inactive
Potency [4]: inactive
Potency [5]: inactive
Potency [6]: inactive
Potency [7]: inactive
Potency [10]: inactive

O=C(Nc1ccc(F)cc1F)c1cccnc1Oc1cccc(C(F)(F)F)c1
Potency [1]: inactive
Potency [2]: inactive
Potency [3]: inactive
Potency [4]: inactive
Potency [5]: inactive
Potency [8]: inactive
Potency [6]: inactive
Potency [7]: inactive
Potency [10]: inactive

COc1cnc(OC)n2nc(NS(=O)(=O)c3c(OCC(F)F)cccc3C(F)(F)F)nc12
Potency [1]: inactive
Potency [2]: inactive
Potency [3]: inactive
Potency [4]: inactive
Potency [6]: inactive

N#CSCc1ccccc1
Potency [1]: inactive
Potency [2]: inactive
Potency [3]: inactive
Potency [4]: inactive
Potency [9]: inactive
Potency [5]: inactive
Potency [8]: inactive
Potency [7]: inactive
Potency [10]: inactive

COC(=O)c1cc(Oc2ccc(Cl)cc2Cl)ccc1[N+](=O)[O-]
Potency [1]: inactive
Potency [2]: inactive
Potency [3]: inactive
Potency [4]: inactive
Potency [9]: inactive
Potency [5]: inactive
Potency [8]: inactive
Potency [6]: inactive

CC(C)C(Br)C(=O)NC(N)=O (stereo not given)
Potency [1]: inactive
Potency [2]: inactive
Potency [3]: inactive
Potency [4]: inactive
Potency [9]: inactive
Potency [5]: inactive
Potency [8]: inactive
Potency [6]: inactive
Potency [7]: inactive
Potency [10]: inactive

CNC(=O)/C=C(\C)OP(=O)(OC)OC
Potency [1]: inactive
Potency [2]: inactive
Potency [3]: inactive
Potency [4]: inactive
Potency [9]: inactive
Potency [8]: inactive
Potency [6]: inactive
Potency [7]: inactive
Potency [10]: inactive

CCCCCON=O
Potency [1]: inactive
Potency [2]: inactive
Potency [3]: inactive
Potency [4]: inactive
Potency [5]: inactive
Potency [6]: inactive
Potency [10]: inactive

CC1CN1 (stereo not given)
Potency [1]: inactive
Potency [2]: inactive
Potency [3]: inactive
Potency [4]: inactive
Potency [5]: inactive
Potency [6]: inactive

CCN(CC)Cc1nccn1-c1ccc([N+](=O)[O-])cc1C(=O)c1ccccc1Cl
Potency [1]: inactive
Potency [2]: inactive
Potency [3]: inactive
Potency [4]: inactive
Potency [5]: inactive
Potency [6]: inactive
Potency [7]: inactive
Potency [10]: inactive

Cc1cc2c3c(c1)C(c1ccccc1)=N[C@@H](NC(=O)c1ccncc1)C(=O)N3CC2
Potency [1]: inactive
Potency [2]: inactive
Potency [3]: inactive
Potency [4]: inactive
Potency [9]: inactive
Potency [5]: inactive
Potency [8]: inactive
Potency [6]: inactive
Potency [7]: inactive

CC(Cl)CCl (stereo not given)
Potency [1]: inactive
Potency [2]: inactive
Potency [3]: inactive
Potency [4]: inactive
Potency [5]: inactive
Potency [6]: inactive
Potency [7]: inactive
Potency [10]: inactive
